# Assay results from PubChem BioAssay AID2599 (Sanford-Burnham Center for Chemical Genomics, 2010).
# In all, about 330,000 compounds went through this assay and about 5,800 (1.8%) were called active. The sample holds actives, similar compounds and a random draw of the others, so the mix is not that of the screen. Unmarked numbers belong to inactive results.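 How the source made its calls: active means inhibition above about 50% at the single tested dose (limit read from the data); inactive means the rest.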
# Target: Sentrin-specific protease 6 (Homo sapiens) (UniProt Q9GZR1)
# Experiment: inhibition of human SENP6 catalytic domain – biochemical, luminescence, uHTS, primary screen (AID 2599);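 further: plate controls were DMSO wells with enzyme for no effect and DMSO wells lacking enzyme for full effect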
# Conditions: Recombinant SENP6 catalytic domain, aminoluciferin luminescence; at 10 µM; hits give high values
# Sentrin-specific protease 6 (Homo sapiens), sequence (Q9GZR1 628-1112 limits assumed): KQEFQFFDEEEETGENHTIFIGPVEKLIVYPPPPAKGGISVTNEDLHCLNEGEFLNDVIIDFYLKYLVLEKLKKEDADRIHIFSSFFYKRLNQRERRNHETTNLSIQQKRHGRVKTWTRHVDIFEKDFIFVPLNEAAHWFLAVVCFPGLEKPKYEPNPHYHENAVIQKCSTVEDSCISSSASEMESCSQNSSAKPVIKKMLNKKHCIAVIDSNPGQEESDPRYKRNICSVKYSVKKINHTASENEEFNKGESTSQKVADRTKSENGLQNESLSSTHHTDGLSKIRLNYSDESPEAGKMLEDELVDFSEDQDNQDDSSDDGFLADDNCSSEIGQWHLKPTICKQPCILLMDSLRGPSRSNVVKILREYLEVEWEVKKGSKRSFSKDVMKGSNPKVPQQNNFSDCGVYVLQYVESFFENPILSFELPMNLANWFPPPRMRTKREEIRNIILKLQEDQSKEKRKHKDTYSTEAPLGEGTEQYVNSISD
row,Structure (SMILES),inhibition
1,CCOc1cc(/C=C2\SC(N3CCCC(C)C3)=NC2=O)ccc1O (configuration not stated),11.9%
2,CCOC(=O)C1(Cc2ccccc2C(F)(F)F)CCN(C(=O)c2cc(C)n(C)n2)CC1,-1.7%
3,Clc1ccc2nc(CSc3ccccc3)cn2c1,72.1% (active)
4,Cn1nc(-c2ccccc2)c(-c2nc(-c3ccc(Cl)cc3)no2)c1Cl,3.33%
5,Cn1ccc(=Nc2ccc(NC(=O)c3ccc(N=c4ccn(C)c5ccc([N+](=O)[O-])cc45)cc3)cc2)cc1,0.718%
6,CC(=O)c1ccc(NC(=O)c2ccc3c(Cl)c4c(nc3c2)CCCC4)cc1,-20.3%
7,CNc1nc(Nc2ccc(C)c(Cl)c2)nc(N)c1[N+](=O)[O-],99.7% (active)
8,Cc1cc(O)c(NC(=O)c2ccc(C)c([N+](=O)[O-])c2)cc1C,-1.6%
9,CC(C)CCNC(=O)c1ccc2c(Cl)c3c(nc2c1)CCC3,76.2% (active)
10,Cc1cccc(C(=O)OCC(=O)NCC(C)C)c1O,9.44%
11,CCOc1ccc(N2C(=O)CSC2=NC#N)cc1,-18.7%
12,Cc1ccccc1Nc1nc(-c2cccnc2)cs1,47.4%
13,Cc1sc(NC(=O)c2ccc3ncsc3c2)c(C(N)=O)c1C,71.4% (active)
14,CCOC(=O)c1sc(NC(=O)c2sc(C)nc2C)nc1C,15.3%
15,CCSC1=NCCN1S(=O)(=O)c1ccc(F)cc1,-6.19%
16,O=C(CCN1C(=O)[C@H]2CC=CC[C@H]2C1=O)NCc1nc(-c2ccccc2)no1,-11%
17,O=C(CN1CCN(c2ccccc2F)CC1)c1ccc2c(c1)OCO2,-2.86%
18,Oc1ccc(C2Nc3cccc4cccc(c34)N2)cc1,15.2%
19,Cc1nn(C)c(C)c1S(=O)(=O)N1CCC(CO)(Cc2ccc(Cl)cc2)CC1,-8.17%
20,COc1cccc(-c2nnc(SCCOc3ccc4c(C)cc(=O)oc4c3)o2)c1,-18.6%
21,N/C(=N\OC(=O)c1cc(-c2ccccc2)nc2ccccc12)c1ccncc1,-23.3%
22,COc1c(C=O)c(CCN(C)C(=O)c2ccc(F)cc2)cc2c1OCO2,-13.8%
23,O=C(CCNC(=O)c1ccccc1Cl)NCc1ccco1,-14.5%
24,O=C(Oc1ccc(Br)cc1C(=S)N1CCOCC1)c1cccc([N+](=O)[O-])c1,-3.34%
25,COc1ccc(NC(=O)CS(=O)(=O)c2ccccc2)cc1,13.2%

row,Structure (SMILES),inhibition
1,COc1ccc(OC)c(C(c2nnnn2C(C)(C)C)N2CCc3ccccc3C2)c1 (configuration not stated),-3.29%
2,Cc1nnc(NC(=O)/C=C/c2ccco2)s1,-18.6%
3,O=C(O)c1cccc(N=NN2CCCCCC2)c1,90.2% (active)
4,CCCC1NC(=O)NC(C)=C1C(=O)OCC (configuration not stated),-6.49%
5,O=C1c2ccccc2C(=O)N1Cc1cc(-c2ccccc2Cl)no1,-13.7%
6,O=c1c2c(nc3n1CCCCC3)sc1c(O)cccc12,51.8% (active)
7,O=C1CC(c2ccccc2)=NN1c1ccc([N+](=O)[O-])cc1,75.3% (active)
8,CCN(C(=O)CSc1cccc[n+]1[O-])c1ccccc1,-15.1%
9,COc1cccc(CNn2cn[nH]c2=S)c1OCc1ccccc1,-3.63%
10,CNC(=S)N1N=C(c2ccccc2)CC1c1ccc(Br)cc1 (configuration not stated),-4.9%
11,CN(C)/C=C(\C#N)C(=O)c1cccnc1Oc1cccc(F)c1,-2.99%
12,Oc1cccc2ccc(/C=C/c3ccc(Br)s3)nc12,64.4% (active)
13,Cc1nnc(CN(C)Cc2cn[nH]c2-c2ccc(-c3ccccc3)cc2)o1,-1.7%
14,CCC(CO)Oc1cc(NC(=O)c2cccc(F)c2)c2ncn(C(C)C)c2c1 (configuration not stated),-22.5%
15,CCOc1cc(/C=N/n2cnnc2)c(Br)cc1O,12.6%
16,Clc1ccc(-c2cc(-c3ccccn3)on2)c(Cl)c1,95.1% (active)
17,CCOc1ccc(C(c2c(C)[nH][nH]c2=O)c2c(C)[nH][nH]c2=O)cc1OCC,16.7%
18,O=C(c1ccco1)N1CCN(C(=O)c2cc(-c3ccccc3F)no2)CC1,4.97%
19,Oc1c(C=Nc2cccc3nsnc23)ccc2ccccc12,94.6% (active)
20,CCCN1C(=O)C(Cc2nc3ccccc3c(=O)n2-c2ccccc2)c2cc(C)ccc21 (configuration not stated),-13.2%
21,c1ccc(-n2nc3ccccc3n2)cc1,-28.4%
22,Cc1c(Cl)cccc1NC(=O)Nc1ccc(C(=O)N2CCCC2)cc1,61.5% (active)
23,c1ccc(-c2noc(-c3cccs3)n2)nc1,92% (active)
24,COc1cc(N=Cc2c(O)c3ccccc3oc2=O)c(OC)cc1Cl,-7.87%
25,CCOC(=O)c1ccc(NC(=O)c2cc(=O)[nH]c3ccccc23)cc1,-1.31%

row,Structure (SMILES),inhibition
1,CC1COC2C(O1)N(S(C)(=O)=O)CCN2S(C)(=O)=O (configuration not stated),-1.6%
2,N#Cc1ccc(C2N=C(c3ccccc3)NO2)cc1 (configuration not stated),53% (active)
3,O=c1ccnc(Nc2ccc(Cl)cc2)[nH]1,-2.45%
4,Cc1ccc(S(=O)(=O)/N=C(\CN2CCOCC2)N2CCOCC2)cc1,12.4%
5,Cc1oc2cc(Br)c(O)c(Br)c2c1C(=O)c1ccccc1,-11.8%
6,O=C(COc1ccccc1)N1CCN=C1SCc1cccc(F)c1,-16.4%
7,Cc1cc(N2CCOCC2)nc(-c2ccc(Br)cc2)n1,-6.76%
8,O=C(NCC1CCCO1)c1cc2c(s1)CCCC2 (configuration not stated),6.51%
9,CN(C)C(=O)CSc1n[nH]c(-c2ccco2)n1,0.308%
10,CCC(CO)Oc1cc(NC(=O)c2ccc(Cl)cc2)c2ncn(C(C)C)c2c1 (configuration not stated),-20.3%
11,S=c1[nH]nc(-c2cc(-c3ccccc3)n[nH]2)n1/N=C/c1c2ccccc2cc2ccccc12,-3.75%
12,CCOc1ccc(N/C=C/C(=O)c2cc(OC)c(OC)c(OC)c2)cc1,-7.87%
13,CCCCCc1ccc(-c2ccc(C(=O)O)cc2)nc1,95.9% (active)
14,O=C(C(=O)N1CCc2ccccc2C1)c1c[nH]c2ccccc12,-7.83%
15,CC(C)(C)CC(C)(C)NCC(O)COCCOc1ccc(Br)cc1 (configuration not stated),9.07%
16,CCOC(=O)c1cnc2sccn2c1=O,-5.45%
17,CC1(C)OC(=O)C(=CNC(CO)C(=O)O)C(=O)O1 (configuration not stated),-15.5%
18,CCOc1ccc(NC(=O)CCC(=O)NNC(=O)NC2CCCCC2)cc1,-9.85%
19,O=C(N/N=C/c1ccc(Cl)c(Cl)c1)c1ccc2nc[nH]c2c1,-7.64%
20,COc1ccccc1N1CCN(C(=O)CCS(=O)(=O)c2ccc3c(c2)NC(=O)C(C)S3)CC1 (configuration not stated),4.9%
21,CCc1nc2sc3c(Cl)ncnc3c2c2c1CCCC2,-2.17%
22,CCCc1cc(C(=O)Nc2ccc(C(=O)OC)cc2)cs1,-4.63%
23,Cn1cccc1C(=O)NC(=O)COC(=O)Cc1coc2ccc3ccccc3c12,-4.09%
24,Cc1noc(C)c1C(=O)Nc1ccccn1,-8.05%
25,COc1ccc2oc(=O)cc(CN3CCOCC3)c2c1,-0.296%

row,Structure (SMILES),inhibition
1,O=C(NCC(c1ccco1)N1CCc2ccccc2C1)c1ccccc1Cl (configuration not stated),-27.1%
2,O=C(COc1ccc(NC(=O)c2ccccc2[N+](=O)[O-])cc1)c1ccc(F)cc1,-17.5%
3,Cc1cccc(/C(N)=N/OC(=O)c2ccccc2Cl)c1,86.2% (active)
4,CCn1c(SCC(=O)NNC(=O)c2ccc(OC)cc2)nnc1C(C)C,-13.3%
5,COc1ccc(C(=O)OCC(=O)c2cc(C)n(CC3CCCO3)c2C)cc1[N+](=O)[O-] (configuration not stated),-1.02%
6,COc1ccc(-n2nnnc2CNC(=O)c2ccc3ccccc3c2)cc1,-6.42%
7,CC(=O)Oc1ccc(-c2nc3c(C)cccc3c(=O)o2)cc1,13.4%
8,C=CCn1c(-c2ccc(Cl)cc2)ccc(C#N)c1=O,4.58%
9,Cc1ccc(-n2nc3ccc(NC(=O)/C=C/c4ccco4)cc3n2)cc1C,10.8%
10,CCc1ccc(N(C(=O)c2csnn2)C(C(=O)NC2CCCCC2)c2cccnc2)cc1 (configuration not stated),-39%
11,CCCCN1C(N)=NC[C@@H]1CC1CCCCC1,-9.84%
12,COc1ccc(-c2csc(Cc3nc(O)cs3)n2)cc1,25.6%
13,COc1ccccc1CCC(=O)OCC(=O)N1CCN(S(=O)(=O)c2ccc(C)cc2C)CC1,-9.38%
14,Cc1ccc(/C=N/NC(=S)NC2CCCCC2)o1,-24.3%
15,CN(Cc1ccccc1F)C(=O)C(Cc1ccccc1)NC(=O)c1ccccc1 (configuration not stated),-9.94%
16,O=C(CSC(=S)N1CCOCC1)c1cc(Br)cc(Br)c1O,-12.1%
17,Clc1ccccc1SCc1nc2ccccc2[nH]1,39.4%
18,O=C(Nc1ccccc1-c1nc2ccccc2[nH]c1=O)c1cccs1,0.16%
19,O=[N+]([O-])c1ccc2oc(-c3cccc(O)c3)nc2c1,65.4% (active)
20,Cc1ccc(/C=N/NC(=O)c2cc3ccccc3cc2O)o1,73.7% (active)
21,COc1cc(/C=C/C(=O)OCC(=O)NC(=O)NCc2ccccc2)ccc1OCC#N,-0.36%
22,O=C(N/N=C/c1cccnc1)c1cc2ccccc2cc1O,54.6% (active)
